Compound activity as filed in PubChem BioAssay.
Compounds with a hit are over-represented: about 7.4% of the library has one in this group of screens.
Rab9 promoter act: Rab9 promoter activation. Huh7 Rab9 promoter-luciferase reporter, luminescence, 24 h. actives 2.8% (n = 320,000). Potency, µM (doses to about 9.22 µM), inactives show at the top dose activation, negative = inhibition, actives largely listed as activators. AID 485297; also: % of control where 0% means no effect; nearly all actives have a fitted effect of over 60% in size
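Cell-based reporter: Huh7 stable for Rab9 promoter-driven luciferase, plated in reduced-serum medium with 10% FBS at 1500 cells/well, compound-treated 24 h at 37 °C, luminescence read after 10 min reagent.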
NPC1 promoter act: activators of NPC1 promoter. actives 2.4% (n = 320,000). Huh7 NPC1 promoter luciferase reporter, 24 h. Potency, µM (highest dose often 9.22 µM), for inactives: top-dose activation, actives largely listed as activators; also: % of control where 0% means no effect; nearly all actives have a fitted effect of over 60% in size
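Stably transfected Huh7 (NPC1 promoter→luciferase), 1500 cells/well in Opti-MEM + 10% FBS, 2 h settle, then compound 24 h at 37 °C. Luminescence after 10 min with Amplite reagent.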
SMN2 splice up: SMN2 splice variant enhancement; actives 2.8% (n = 210,000); Potency, µM (highest dose often 46.1 µM), without a hit: at the top dose activity change, positive = activation, most hits filed as activators; HEK293 SMN2-luciferase splicing reporter, luminescence, 30-36 h; AID 1458; also: % of control where 0% means no effect; nearly all actives have a fitted effect of over 55% in size
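HEK293 cells carry an SMN2 […]–luciferase reporter in which exon 7 inclusion puts luciferase in frame. Cells were plated 10-12 h before compound addition, then incubated 30-36 h at 37C. ONE-Glo luminescence was read; sodium butyrate at 4.5 mM final served as control.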
p53 reactivator: restores transcriptional activity of mutant p53; H1299 p53-A138V BP100-luciferase reporter, luminescence, 24 h; Potency, µM (series often up to 92.2 µM), for inactives: top-dose activity change, positive = activation, most hits filed as activators; actives 0.063% (n = 320,000); also: % of control where 0% means no effect; nearly all actives have a fitted effect of over 45% in size
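H1299 (p53-null), stable ts p53-A138V + BP100-Luc; 1000 cells/well, Opti-MEM/10% FBS; cpd 4 pt, 1:5; 24 h, 37 deg C, 5% CO2; detection reagent 10 min RT; luminescence.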
ELG1 genotoxic: inducers of genotoxicity in HEK293T ELG1-luciferase cells; Potency, µM (highest dose often 46 µM), for the others: top-dose activity change, positive = activation, hits mostly activators; actives 1.3% (n = 330,000); HEK293T ELG1-luciferase reporter, luminescence, 16 h; also: % of control where 0% means no effect; nearly all actives have a fitted effect of over 60% in size
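16 hr compound incubation (37 °C, 5% CO2) of HEK293T cells carrying luciferase-tagged ELG1; luciferase then measured by ONE-Glo luminescence after 30 min at RT.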
FLuc modulator: inhibits or activates purified firefly luciferase, miR-21 counter-screen; actives 6.9% (n = 360,000); P08659; purified FLuc, Km substrates, luminescence inhibition; AID 588342; Potency, µM (top dose mostly 57.5 µM), for inactives: at the top dose activity change, negative = inhibition, hits mostly inhibitors;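 also: plate controls were vehicle for no effect and reference inhibitor for full effect; nearly all actives have a fitted effect of over 55% in size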
Target sequence (P08659 whole entry, looked up): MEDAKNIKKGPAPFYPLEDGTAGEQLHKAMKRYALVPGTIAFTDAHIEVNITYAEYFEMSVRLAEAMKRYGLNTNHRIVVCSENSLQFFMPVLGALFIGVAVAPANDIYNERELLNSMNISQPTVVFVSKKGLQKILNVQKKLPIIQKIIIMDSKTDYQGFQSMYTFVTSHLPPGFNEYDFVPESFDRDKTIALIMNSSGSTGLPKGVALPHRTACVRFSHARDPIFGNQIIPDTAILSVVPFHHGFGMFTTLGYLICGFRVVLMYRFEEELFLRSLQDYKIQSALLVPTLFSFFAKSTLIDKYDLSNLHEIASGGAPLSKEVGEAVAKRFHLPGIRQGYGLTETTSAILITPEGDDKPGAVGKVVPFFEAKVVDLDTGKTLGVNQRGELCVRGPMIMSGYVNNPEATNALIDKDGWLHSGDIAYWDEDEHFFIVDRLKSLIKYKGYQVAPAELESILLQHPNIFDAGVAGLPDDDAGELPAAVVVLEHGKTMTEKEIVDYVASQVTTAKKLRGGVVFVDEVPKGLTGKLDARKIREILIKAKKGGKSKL
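Purified P. pyralis luciferase (10nM final) with 10uM D-luciferin and 10uM ATP (Km levels) in 50mM Tris acetate pH 7.5, 10mM Mg acetate, 0.01% Tween-20, 0.05% BSA; qHTS 6-point titration, ~60 µM downward; luminescence read.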
Starred values were filed as active, the others as inactive; ? = inconclusive; . = no result given; [ ] = dose if it differs, or a comment. Calls follow the shape of the dose curve; as a rule, active = well fitted curve in the direction sought with a large enough effect; inconclusive = small, poorly fitted or top-dose-only effect, or another doubt; inactive = no such curve, though single readings can be large; an effect the other way counts as inactive or inconclusive. Potency is read from the fitted curve at half-maximal effect.

SMILES	Rab9 promoter act	NPC1 promoter act	SMN2 splice up	p53 reactivator	ELG1 genotoxic	FLuc modulator
Cc1nn(-c2ccccc2)c(C)c1/C=N/N1CCN(Cc2ccccc2)CC1	-11.8%[46.1 µM]	-2.1%[46.1 µM]	-18.2%	.	.	.
NC(=O)c1c(NC(=O)Cc2ccccc2)sc2c1CCN(Cc1ccccc1)C2	2.8%	-5.1%	.	.	2.0%	1.1%
O=c1c(CCc2ccccc2)nc2cnc(Oc3cccc(Cl)c3)nc2n1C[C@H]1CCCO1	.	.	-39.5%	.	.	.
Cc1ccc(Nc2cc(-n3nc(C)cc3C)ncn2)c(C)c1	-3.2%	0.2%	-20.5%	-1.0%	-5.5%	1.2%
O=C(Nc1ccc(-c2nc3ncccc3o2)cc1)c1ccc(Br)o1	26.7%	8.5%	18.8%	-2.2%	4.1%	-7.8%
Cn1c(CS/C(N)=N/N=C/c2ccccc2)c(Br)c(=O)n1-c1ccccc1	21.9%	9.2%	1.7%	16.1%	3.0%	15.1µM*
Cc1ccc(NC(=O)c2ccco2)c([N+](=O)[O-])c1	2.82µM*	2.82µM*	22.4µM*	21.2%	?	?
C#CCCOC(=O)N1C2=NC(C(=O)OC)=C(C(=O)OC)[C@@H]3N(CC#CC)c4ccccc4[C@]23C[C@H]1C(=O)OC	.	.	-9.0%[9.22 µM]	.	.	.
Cc1ccc(C(=O)Nc2nc(-c3ccccn3)cs2)cc1S(=O)(=O)N1CCOCC1	-15.0%	-9.9%	.	?	2.2%	?
O=C(NCCCn1ccnc1)/C(=C\c1ccccc1Cl)NC(=O)c1ccccc1	-2.9%	-2.9%	.	0.6%	2.8%	2.8%
Cc1cc(O)c(C(c2ccccc2)N2CCN(c3ccc(F)cc3)CC2)c(=O)n1Cc1ccco1 (stereo not given)	.	.	.	.	.	-15.2%
CCCC1CCC(c2ccc(OCC)cc2)=CC1=O (stereo not given)	3.55µM*	2µM*	.	.	?	6.75µM*
CCOC(=O)c1ccc(NC(=O)CN2C(=O)NC3(CCCCCCC3)C2=O)cc1	-2.4%	11.8%	.	-15.6%	-0.5%	?
C/C=C\C=C\C(=O)Nc1cccc(C2=NOC3(C2)C[C@@H](C(N)=O)N(C(=O)C(c2ccccc2)c2ccccc2)C3)c1 (stereo not given in full)	-6.7%	-1.6%	.	-3.1%	0.4%	?
COc1ccc(/C=C2\SC(=Nc3ccccc3)NC2=O)cc1	4.4%	-4.9%	.	5.0%	7.4%	7.57µM*
Cc1cc(NCCN2CCOCC2)n2ncc(-c3ccccc3)c2n1	1.58µM*	0.708µM*	14.1µM*	22.1%	8.2µM*	7.57µM*
O=C(Nc1ccccc1)c1cc2ccc3ccccc3c2s1	?	?	.	?	?	5.36µM*
CC1(C)OCC(CSC2=C(SCC3COC(C)(C)O3)C(=O)c3ncccc3C2=O)O1 (stereo not given)	.	.	-32.1%	.	.	.
O=C(NCCc1c[nH]c2ccccc12)c1cnc2n(c1=O)CCS2	4.47µM*	?	?	?	13.0%	?
COc1cccc(/C=N/N=C(\N)c2nonc2N)c1O	2.51µM*	?	?	10.3%	18.3µM*	?
CCOC(=O)c1ccc(-n2c(CCC(=O)O)ccc2-c2cccs2)cc1	-10.9%	-5.3%	2.5%	7.2%	4.7%	?
Cc1cc2ncn(C(=O)c3ccc4c(c3)OCO4)c2cc1C	7.8%	-13.2%	-14.4%	10.8%	3.5%	?
CCOc1ccc(/C=N/NC(=O)c2[nH]c3ccc(C)cc3c2C)cc1	3.9%	-2.6%	.	2.9%	-2.3%	10.7µM*
COc1ccc(-c2noc(Cc3ccccc3OC)n2)cc1	22.1%	24.3%	-11.8%	?	?	?
O=C(c1ccc(Cl)cc1)c1coc2ccc(O)cc12	?	?	-13.7%	?	12.6%	3.79µM*
SMILES	Rab9 promoter act	NPC1 promoter act	SMN2 splice up	p53 reactivator	ELG1 genotoxic	FLuc modulator
COc1cccc2sc(Nc3nnc(-c4ccc(F)cc4)o3)nc12	-9.5%	-2.7%	6.3%	-1.1%	?	23.9µM*
N#CC(C#N)=CNCCN1CCN(C=C(C#N)C#N)CC1	.	.	-15.2%[9.22 µM]	.	.	.
CC(C)(C)N=Cc1cc(-c2ccccc2)sc1O	2.24µM*	2.82µM*	22.4%	13.1%	9.2µM*	5.36µM*
CCN1CCN(Cc2coc3ccc(C)cc3c2=O)CC1	14.8%	9.1%	.	3.5%	28.5%	?
CCC(Cc1ccccc1)NS(=O)(=O)c1csc(C(N)=O)c1 (stereo not given)	0.1%	-0.6%	.	4.9%	-2.0%[9.26 µM]	-2.6%
COc1cccc(/C=C/C(=O)c2cccc([N+](=O)[O-])c2)c1	-2.0%	-8.9%	-3.1%	-11.1%	?	8.49µM*
CC(C)c1ccccc1S(=O)c1ccccc1C(C)(C)O (stereo not given)	.	.	-7.2%[9.22 µM]	.	.	.
O=C(c1ccc(COc2ccc(F)cc2)o1)n1cccn1	-2.8%	-0.2%	2.7%	-1.9%	1.6%	23.9µM*
CC(=O)Nc1cccc(OCC(=O)Nc2ccccc2)c1	3.16µM*	3.55µM*	22.4µM*	?	10.3µM*	?
O=C(Nc1ccc2oc(-c3cccc4ccccc34)nc2c1)c1ncn[nH]1	2.82µM*	?	?	14.7%	?	?
CCOc1cc(/C=C2\SC(=S)N(NS(=O)(=O)c3ccccc3)C2=O)ccc1O	1.3%[1.84 µM]	-2.5%	.	-4.3%	-0.5%	?
CC(C)c1c(C(=O)N/N=C/c2ccc3c(c2)OCO3)nnn1-c1nonc1N	12.0%	0.9%	.	15.9%	1.8%	9.53µM*
CN(C)CCNC(=O)c1ccc(Cn2c(SCc3ccc(F)cc3)nc3cccnc32)cc1	.	.	.	.	.	6.01µM*
O=S(=O)(CCC1CCCCN1)c1ccccc1 (stereo not given)	-4.1%	5.4%	.	2.1%	-5.3%	0.8%
O=C(O)c1ccc(NC(=O)c2ccc3c(c2)C(=O)N(c2ccccc2)C3=O)cc1	-0.2%	-2.2%	.	1.4%	2.8%	15.1µM*
Cc1cc(C(=O)NCc2cccs2)no1	2.3%	0.5%	-1.7%	-2.1%	6.5%	2.7%
N#C/C(=C/c1ccc(N2CCCCC2)o1)c1cccc(F)c1	6.3%	-2.4%	22.1%	?	3.66µM*	2.13µM*
O=[N+]([O-])c1cccc(-c2noc(COc3ccccc3)n2)c1	-7.7%	-0.8%	-12.0%	19.7%	11.0%	?
Cc1csc(NC(=O)c2ccccc2O)n1	?	?	2.3%	20.0%	?	12µM*
Cc1ccc(C(=O)COC(=O)c2cccs2)cc1	0.447µM*	0.794µM*	?	.	?	0.151µM*
O=C(CCC(=O)Nc1ccccc1Cl)NNC(=O)C1CCCCC1	.	.	.	-0.2%	-1.1%	.
COc1cc(C2C(C(=O)Nc3ccccc3)=C(C)Nc3nnnn32)cc(OC)c1OC (stereo not given)	.	.	-22.5%	.	.	-3.3%
CCOc1ccc(C(=O)Nc2cccc(NC(=O)c3ccc(C(C)(C)C)cc3)c2)cc1Br	.	.	?	.	.	1.51µM*
O=C(OCC(=O)N1CCN(C(=O)c2ccco2)CC1)c1ccccc1OCc1ccccc1	-3.7%	1.8%	-7.3%	0.5%	-0.3%	-2.9%
COc1ccc(-c2c(C)nn3c(NC4CCCC4)cc(C)nc23)cc1OC	-3.5%	-13.1%	.	-2.3%	-7.6%	-12.8%
